# A selection: hits, their analogues and other compounds. The true share with any hit is near 3.4%.
# RE007 growth inh: less growth of the S. pombe RE007 Vpr strain; S. pombe RE007 Vpr strain, BacTiter-Glo ATP luminescence, 24 h; Potency, µM (doses to about 92.2 µM), for inactives: at the highest dose activity change, negative = less growth, usual class: inhibitors; actives 0.21% (n = 360,000); AID 651644; active = well fitted falling curve with a large enough effect; inconclusive = small, poorly fitted or top-dose-only effect; inactive = no such curve, though single readings can be large or run the other way; also: nearly all actives have a fitted effect of over 50% in size
#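 Fission yeast RE007 carrying one integrated HIV-1 vpr copy, seeded at OD 0.01 in PMG+AL medium with 23 nL pinned compound. Grown 24 h at 30 degrees; viability read by BacTiter-Glo luminescence after 5 min.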
# AmpC detergent: blocks E. coli AmpC beta-lactamase in detergent assay. AmpC hydrolysis of nitrocefin, absorbance 480 nm, 0.01% Triton. Potency, µM (titrated, usually from 114 µM), for inactives: top-dose activity change, negative = inhibition, usual class: inhibitors. actives 0.041% (n = 370,000). AID 485294;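 also: 0% = no-compound wells and -100% = no-enzyme wells; nearly all actives have a fitted effect of over 25% in size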
# Target sequence (P00811 whole entry, looked up): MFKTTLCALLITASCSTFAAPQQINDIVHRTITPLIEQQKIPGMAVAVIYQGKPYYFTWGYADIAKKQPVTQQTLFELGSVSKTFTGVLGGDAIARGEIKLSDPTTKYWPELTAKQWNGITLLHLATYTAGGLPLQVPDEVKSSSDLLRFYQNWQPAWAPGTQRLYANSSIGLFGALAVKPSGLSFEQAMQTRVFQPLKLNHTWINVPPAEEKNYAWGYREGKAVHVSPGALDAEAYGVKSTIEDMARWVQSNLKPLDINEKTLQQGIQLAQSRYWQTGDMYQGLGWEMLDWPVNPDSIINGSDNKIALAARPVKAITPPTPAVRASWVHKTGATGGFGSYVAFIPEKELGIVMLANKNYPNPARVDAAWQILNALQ
#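 AmpC (5.3 nM in the dispensed reagent) in 20 mM phosphate pH 7.0 with 0.01% (detergent screen) or 0.0001% Triton X-100 was preincubated with compounds for 15 min at room temperature. Nitrocefin was then added from an 800 uM solution, and hydrolysis was followed at 480 nm.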
# Sm TGR block: blocks Schistosoma mansoni thioredoxin glutathione reductase; Q962Y6; purified TGR, DTNB reduction, TNB absorbance 405 nm; Potency, µM (doses to about 114 µM), for inactives: at the highest dose activity change, negative = inhibition, most hits filed as inhibitors; actives 3% (n = 360,000); also: nearly all actives have a fitted effect of over 60% in size
#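 TGR 20 nM + NADPH 100 uM (dispensed conc.), cpd preinc 15 min RT; start with NADPH (500 uM addition) then DTNB (15 mM addition). Kinetic TNB absorbance, 405 nm filter. Four-parameter Hill fit across titration.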
# FBPA Giardia inh: blocks Giardia fructose-bisphosphate aldolase activity; A8B2U2; purified Giardia FBPA; Potency, µM (titrated, usually from 59.6 µM), inactives show at the top dose activity, negative = inhibition, actives largely listed as inhibitors; actives 0.71% (n = 290,000); also: nearly all actives have a fitted effect of over 55% in size
# Target sequence (A8B2U2 whole entry, looked up): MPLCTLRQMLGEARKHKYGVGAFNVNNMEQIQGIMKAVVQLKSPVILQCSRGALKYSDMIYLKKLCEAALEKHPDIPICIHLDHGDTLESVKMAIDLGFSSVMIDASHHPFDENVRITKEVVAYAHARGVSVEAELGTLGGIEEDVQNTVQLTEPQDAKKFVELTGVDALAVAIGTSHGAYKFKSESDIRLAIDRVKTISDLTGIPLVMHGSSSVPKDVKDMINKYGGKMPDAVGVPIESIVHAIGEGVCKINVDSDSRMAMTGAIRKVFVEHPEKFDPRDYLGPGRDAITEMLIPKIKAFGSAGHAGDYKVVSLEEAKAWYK
#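 40 nM FBPA preincubated 10 min at RT with compound (up to 57.5 uM final), then substrate plus GAPDH/TPI/NAD/arsenate coupling and diaphorase/resazurin added. Fluorescence read after 20 min at RT, 525/598 nm.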
# AmpC no deterg: inhibitors of E. coli AmpC beta-lactamase without detergent. AmpC nitrocefin hydrolysis, absorbance 480 nm, 0.0001% Triton. Potency, µM (highest dose often 57.1 µM), inactives show at the top dose activity change, negative = inhibition, most hits filed as inhibitors. actives 0.52% (n = 330,000). AID 485341;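 also: plate controls were no compound for no effect and no enzyme for full effect; nearly all actives have a fitted effect of over 20% in size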
#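 20 mM phosphate pH 7.0 + 0.01% (detergent screen) or 0.0001% Triton X-100; 5.3 nM AmpC reagent; cpd preinc 15 min RT; nitrocefin (800 uM stock) to start; A480 q20 s × 4 min; Activity was normalised to no-enzyme and no-compound control wells.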
# * = called active by the depositor; ? = inconclusive; nt = no result shown; [ ] = remark or other dose. Unless noted, calls follow the shape of the dose curve; as a rule, active = well fitted curve in the direction sought with a large enough effect; inconclusive = small, poorly fitted or top-dose-only effect, or another doubt; inactive = no such curve, though single readings can be large; an effect the other way counts as inactive or inconclusive. Unless noted, % is scaled to controls: 0 for no effect and ±100 for the full control effect; potency is read from the fitted curve at half-maximal effect.
SMILES,RE007 growth inh,AmpC detergent,Sm TGR block,FBPA Giardia inh,AmpC no deterg
S=C(NCc1cccs1)Nc1cc(Cl)cc(Cl)c1,-11%,?,11µM*,0%,?
Cc1ccc(-n2nnnc2-c2ccco2)cc1,1%,-9%,-7%,-3%,-8%
COc1ccc(-c2[nH]c(-c3cccc(OC)c3)nc2SCC(=O)NCc2ccco2)cc1,-6%,-15%,-2%,-13%,10µM*
O=C(NNC(=S)NC(=O)c1ccco1)c1ccc(F)cc1,1%,-1%,3%,2%,-19%
O=C(NCCCO)Nc1ccc2nc(-c3ccco3)c(-c3ccco3)nc2c1,nt,1%,0.28µM*,?,-4%
O=C1CC(N2CCOCC2)C(=O)N1c1ccc2c(c1)OCO2 (centres undefined),-2%,1%,50µM*,8%,-14%
O=C(c1cccs1)N1N=C(c2ccccc2)CC1c1ccccc1O (centres undefined),2%,8%,8%,0%,16µM*
Cc1nn(C)c(C)c1CS(=O)(=O)c1ccccc1,-19%,4%,22µM*,9%,-10%
COc1ccccc1OCc1nc(C#N)c(NCc2ccco2)o1,6%,10%,40µM*,-2%,-20%
CC(C)C[C@H](NC(=O)[C@H](Cc1ccccc1)NC(=O)CNC(=O)[C@H](CCC(=O)O)NC(=O)[C@H](CCCNC(=N)N)NC(=O)[C@H](C)NC(=O)[C@H](C)NC(=O)[C@@H](N)CC(=O)O)C(=O)N[C@@H](CC(=O)O)C(=O)N[C@H](C(=O)N[C@@H](CC(C)C)C(=O)N[C@H](C(=O)N[C@H](C(=O)N[C@@H](CC(C)C)C(=O)N[C@@H](Cc1cnc[nH]1)C(=O)N[C@@H](CCCNC(=N)N)C(=O)N[C@@H](C)C(=O)NCC(=O)N[C@@H](C)C(=O)N[C@@H](CCCNC(=N)N)C(=O)O)C(C)C)C(C)C)[C@@H](C)O,nt,nt,nt,-1%,nt
N#CC(=C=[N-])c1nc2ccccc2nc1-[n+]1cccc(NC(=O)c2cccs2)c1,-4%,4%,40µM*,-17%,-6%
O=C(O)CCc1ccc(-c2ccc(Br)cc2)n1-c1ccccc1O,nt,23%,-18%,nt,nt
CCOC(=O)C1CCN(C(=O)CCNC(=O)Cn2cnc3ccccc3c2=O)CC1,2%,?,0%,-3%,-4%
COCCNC(=O)C(=O)Nc1ccc(Cl)cc1C,5%,6%,4%,4%,-5%
Cc1ccc(C(=O)Oc2oc(-c3ccco3)nc2C=Nc2ccccc2)cc1,nt,4%,2.5µM*,nt,-17%
COc1cccc(-c2c(NC(=O)c3ccco3)n(-c3ccc(C)cc3)nc(C)c2=O)c1,12%,?,79µM*,1%,-2%
CCOc1ccc2nc(N3CCCC(C(=O)Nc4cc(Cl)c(OC)cc4OC)C3)sc2c1 (centres undefined),nt,-3%,-15%,nt,nt
O=C(C1=C[C@H](C2CC2)C[C@H](OCCCCO)O1)N1CCN(Cc2ccccc2)CC1,2%,-6%,25µM*,-9%,104%
Cc1ccc(-c2nc(C)sc2CC(=O)NCc2ccco2)cc1,4%,-15%,22µM*,-10%,-12%
CC(C)=NOc1cc(NC(=O)CCl)cc([N+](=O)[O-])c1,-23%,-7%,11µM*,-27%,-27%
O=C(O)c1ccc(/C=N/NC(=O)c2ccc(CN3c4cccc5cccc(c45)S3(=O)=O)cc2)cc1,-8%,-13%,-10%,-18%,28µM*
CCN(CC)C(=O)c1sc2nc(-c3cccs3)cc(-c3cccs3)c2c1N,-10%,1%,89µM*,1%,-38%
O=C(N/N=C/C=C/c1ccco1)c1ccccc1Cl,-15%,-14%,?,-27%,-43%
C/C=C(\CS(=O)(=O)c1ccccc1)S(=O)(=O)c1ccccc1,1%,-4%,35µM*,-1%,-27%
O=C(N/N=C/C=C\c1ccco1)c1cccs1,2%,1%,11µM*,?,-29%
SMILES,RE007 growth inh,AmpC detergent,Sm TGR block,FBPA Giardia inh,AmpC no deterg
CN(C)C(=O)CCc1ccc2c3c([nH]c2c1)[C@]1(CCc2ccccc2)[C@@H](C(=O)N2CCCCC2)C[C@H](CC(=O)NCc2cccc(C(F)(F)F)c2)C(=O)N1CC3,-5%,nt,nt,nt,8%
COc1ccc(C(=O)NCC2(N3CCCCC3)CCCCC2)cc1S(=O)(=O)N(C)C,-4%,-15%,-17%,1%,-5%
Cc1ccc(Oc2coc3cc(O)ccc3c2=O)cc1,-6%,-1%,-5%,9%,-29%
O=C(NCC1CCCO1)NC1(C(F)(F)F)Oc2ccccc2O1 (centres undefined),6%,-1%,?,0%,-6%
CN(CC(=O)Nc1ccc(Cl)c(C(F)(F)F)c1)C(=O)CCCc1nc2ccccc2c(=O)[nH]1,-6%,0%,-17%,nt,-14%
Cc1ncc(CO)c2c1Oc1nc(-c3ccc(Cl)cc3)nc(SCC(=O)N3CCCCC3)c1C2,nt,16%,40µM*,nt,nt
C/C(=N\Nc1ccc(Cl)cc1)c1c(O)cc(C)oc1=O,4%,?,22µM*,-11%,-25%
O=C(O)c1cccc(C(=O)O)n1,nt,?,-31%,28µM*,-14%
O=C(c1ccco1)N(CCC(c1ccccc1)c1ccco1)Cc1ccco1 (centres undefined),33%,-8%,10µM*,-5%,-21%
O=C(OC1CCCCC1)c1ccc2c(c1)C1C=CCC1C(C(=O)O)N2 (centres undefined),nt,-8%,3.2µM*,-21%,-23%
CC(NC(=O)c1ccccc1)c1nc2ccccc2n1Cc1ccccc1F (centres undefined),nt,7%,34%,nt,36%
Cc1ccc(CNC(=O)CSCc2ccc(F)cc2)cc1,0%,-11%,-3%,10%,-16%
CCN1CCN(C(c2ccc(SC)cc2)c2c(O)cc(C)n(Cc3ccco3)c2=O)CC1 (centres undefined),nt,-8%,3.5µM*,nt,nt
CCOc1ccc(Nc2c(S(=O)(=O)c3ccc(C)cc3)cnc3ccc(OC)cc23)cc1,nt,-1%,-8%,nt,nt
Cc1ccc(NC(=O)CSc2ccc(-c3ccco3)nn2)cc1,13%,5%,10µM*,-4%,-34%
Cn1cnnc1SCC(=O)N1N=C2/C(=C/c3ccco3)CCCC2C1c1ccco1 (centres undefined),0%,-4%,45µM*,-12%,125%
c1ccc(CN2CCCC3(CCNCC3)C2)cc1,nt,nt,nt,1%,nt
COc1ccc(C(=O)NC(=S)Nc2ccc(N3CCN(C(C)=O)CC3)cc2)cc1[N+](=O)[O-],12%,4%,8.9µM*,1%,45%
COc1cc(NC(=O)CCN2CCOCC2)cc(OC)c1,-13%,?,5%,-6%,-11%
CN(C)C(=O)c1ccc(N=Nc2c(O)c3ccccc3[nH]c2=O)cc1,18µM*,nt,nt,nt,nt
CN1CCN(CC(=O)NN2CC(=O)N(c3ccc(F)cc3)CC2=O)CC1,3%,-4%,-8%,0%,-15%
Oc1ccc(NCc2ccccc2OCc2ccccc2F)cc1,-27%,?,20µM*,13µM*,-42%
COC(=O)Nc1ccc(S(=O)(=O)n2cnc3ccccc32)cc1,16%,0%,0%,-4%,-6%
O=C1c2ccccc2CC1Sc1nnc(-c2ccncc2)o1 (centres undefined),-28%,5%,16µM*,-5%,-17%
C#CCn1c2ccccc2c(=O)n1C(C)CBr (centres undefined),-13%,nt,nt,nt,nt

# Assay outcomes deposited in PubChem by National Center for Advancing Translational Sciences (NCATS).
